Counter-ions that a name gives are not always drawn.
Columns and labels:
Settings in all cases: incubation time: 27 h, anaerobic, 37 °C;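 for the amine columns active = adjusted P below 0.05 in both replicates with a change the same way and a mean fold change under 0.8 or over 1.25; inactive = the rest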
[1] = tested on: Clostridium sporogenes DSM 1664; experiment: growth (OD595) fold change vs plate DMSO controls (fold change (ratio)); higher = more growth
How it was run: (§1)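 To obtain OD, 595 nm absorbance readings were blank-subtracted, corrected for compound background using 20 µM compound solutions in water, and multiplied by a calibration factor of 5. They came from 96-well mGAM cultures grown anaerobically for 27 h at 37 °C and shaken before reading. Growth is the fold change relative to the median of plate DMSO controls. Two biological replicates were averaged, and fold changes above 1.5 were set to NA.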

Escherichia coli IAI1 [2] = experiment: as above
How it was run: as §1

[3] = tested on: Klebsiella aerogenes DSM 30053; experiment: as above
How it was run: as §1

[4] = tested on: Ruminococcus gnavus DSM 108212; experiment: as above
How it was run: as §1

[5] = tested on: Klebsiella aerogenes DSM 30053; experiment: fold change of Histamine concentration vs plate DMSO controls (fold change (ratio)); higher = more amine produced, active = hit call of the paper (significant change in both replicates, either direction)
How it was run: (§2)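 Anaerobic mGAM cultures of four gut bacterial strains were grown at 37 °C for 27 h in 80 µL wells, starting at OD 0.1 before 1:1 dilution. Compounds were at 20 µM final (sweeteners 50 µM). Whole cultures were extracted with cold acetonitrile/methanol containing 0.1% formic acid and centrifuged. Amines were quantified by LC–triple-quadrupole MS (dynamic MRM) against external calibration curves and drift-corrected within batch. Each value is the fold change versus plate DMSO controls, averaged over 2 biological replicates.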

[6] = tested on: Clostridium sporogenes DSM 1664; experiment: fold change of Tryptamine concentration vs plate DMSO controls (fold change (ratio)); higher = more amine produced, active = hit call of the paper (significant change in both replicates, either direction)
How it was run: as §2

[7] = tested on: Ruminococcus gnavus DSM 108212; experiment: as above
How it was run: as §2

Escherichia coli IAI1 [8] = experiment: fold change of Putrescine concentration vs plate DMSO controls (fold change (ratio)); higher = more amine produced, active = hit call of the paper (significant change in both replicates, either direction)
How it was run: as §2

[9] = tested on: Klebsiella aerogenes DSM 30053; experiment: as above
How it was run: as §2

Escherichia coli IAI1 [10] = experiment: fold change of Cadaverine concentration vs plate DMSO controls (fold change (ratio)); higher = more amine produced, active = hit call of the paper (significant change in both replicates, either direction)
How it was run: as §2

[11] = tested on: Klebsiella aerogenes DSM 30053; experiment: as above
How it was run: as §2

[12] = tested on: Ruminococcus gnavus DSM 108212; experiment: fold change of 2-Phenylethylamine concentration vs plate DMSO controls (fold change (ratio)); higher = more amine produced, active = hit call of the paper (significant change in both replicates, either direction)
How it was run: as §2

Compound	growth [1]	growth (Escherichia coli IAI1 [2])	growth [3]	growth [4]	fold change of Histamine concentration [5]	fold change of Tryptamine concentration [6]	fold change of Tryptamine concentration [7]	fold change of Putrescine concentration (Escherichia coli IAI1 [8])	fold change of Putrescine concentration [9]	fold change of Cadaverine concentration (Escherichia coli IAI1 [10])	fold change of Cadaverine concentration [11]	fold change of 2-Phenylethylamine concentration [12]
COc1ccc2[nH]c([S+]([O-])Cc3ncc(C)c(OC)c3C)nc2n1 (centres undefined) [Tenatoprazole] (20 µM)	1	1.06	1.04	1.14	0.985 (inactive)	1.03 (inactive)	1.01 (inactive)	1.06 (inactive)	0.996 (inactive)	0.977 (inactive)	0.995 (inactive)	1.01 (inactive)
CN[C@@H]1CCc2[nH]c3ccc(C(N)=O)cc3c2C1 [Frovatriptan succinate] (20 µM)	1.12	0.98	0.991	1.01	1.05 (inactive)	0.957 (inactive)	0.964 (inactive)	1.03 (inactive)	1 (inactive)	1.03 (inactive)	0.984 (inactive)	0.945 (inactive)
NCCc1cc[nH]n1 [Betazole hydrochloride] (20 µM)	1.01	0.989	1.03	1.02	0.96 (inactive)	1 (inactive)	1.04 (inactive)	0.987 (inactive)	1.02 (inactive)	1 (inactive)	1 (inactive)	1.02 (inactive)
CN(C)CCOC(=O)C(c1ccccc1)C1(O)CCCC1 (centres undefined) [Cyclopentolate hydrochloride] (20 µM)	0.823	1.04	1.04	0.93	0.982 (inactive)	1.01 (inactive)	1.02 (inactive)	1.04 (inactive)	0.987 (inactive)	0.977 (inactive)	0.99 (inactive)	1.05 (inactive)
CN(C)[C@@H]1C(=O)C(C(N)=O)=C(O)[C@@]2(O)C(=O)C3=C(O)c4c(O)ccc(Cl)c4[C@@H](O)[C@H]3C[C@@H]12 [Demeclocycline hydrochloride] (20 µM)	0	0.0384	0.0385	0.802	0.107 (active)	0.0455 (active)	0.319 (active)	0.239 (active)	0.472 (active)	0.225 (active)	0.547 (active)	0.364 (active)
C[C@H]1[C@H](OC(=O)CCC(=O)O)O[C@@H]2O[C@@]3(C)CC[C@H]4[C@H](C)CC[C@@H]1[C@@]24OO3 [Artesunate] (20 µM)	1.08	1.01	1.03	0.931	1.04 (inactive)	1.05 (inactive)	0.879 (inactive)	0.992 (inactive)	1.01 (inactive)	0.99 (inactive)	0.982 (inactive)	0.834 (inactive)
c1ccc(CN(CC2=NCCN2)c2ccccc2)cc1 [Antazoline hydrochloride] (20 µM)	0.903	0.968	0.958	0.834	1.06 (inactive)	0.965 (inactive)	1.06 (inactive)	0.929 (inactive)	1.01 (inactive)	1.07 (inactive)	0.998 (inactive)	1.08 (inactive)
CC(=O)O[C@]1(C(C)=O)CC[C@H]2[C@@H]3C=C(Cl)C4=CC(=O)[C@@H]5C[C@@H]5[C@]4(C)[C@H]3CC[C@@]21C [Cyproterone acetate] (20 µM)	1.17	0.908	0.894	0.639	0.982 (inactive)	0.986 (inactive)	0.938 (inactive)	1.02 (inactive)	1 (inactive)	0.999 (inactive)	0.996 (inactive)	0.927 (inactive)
CC1COc2ccccc2N1C(=O)C(Cl)Cl (centres undefined) (20 µM)	0.957	1.02	1.02	0.965	1.02 (inactive)	1.02 (inactive)	1.06 (inactive)	0.986 (inactive)	0.941 (inactive)	1.04 (inactive)	1.05 (inactive)	1.11 (inactive)
O=C(NCCCN1CCOCC1)c1ccc(Cl)cc1 [Eprobemide] (20 µM)	1.11	1.1	1.07	1.04	0.982 (inactive)	1.02 (inactive)	1.06 (inactive)	0.929 (inactive)	0.934 (inactive)	0.942 (inactive)	1.05 (inactive)	1.12 (inactive)
COc1nc(C)nc(Cl)c1NC1=NCCN1 [Moxonidine] (20 µM)	1.05	0.991	0.981	1.01	1.07 (inactive)	1 (inactive)	1.04 (inactive)	1 (inactive)	1.01 (inactive)	1.01 (inactive)	0.991 (inactive)	1.07 (inactive)
Cc1ccccc1OCC(O)CO (centres undefined) [Mephenesin] (20 µM)	0.974	1.12	1.02	0.982	1.01 (inactive)	1.02 (inactive)	1.04 (inactive)	1.13 (inactive)	1 (inactive)	0.927 (inactive)	1 (inactive)	1.06 (inactive)

From the supplement of paper PMC12494721
